Experimental findings from PubChem BioAssay (NCATS) are described below.

SMILES strings stand for the structures. Results filed as inconclusive are left out. A number with no mark means an inactive call. This is one part of the list. Active and inactive are the calls of the source. Unless noted, calls follow the shape of the dose curve; as a rule, active = well fitted curve in the direction sought with a large enough effect; inconclusive = small, poorly fitted or top-dose-only effect, or another doubt; inactive = no such curve, though single readings can be large; an effect the other way counts as inactive or inconclusive.

Assay [1] addresses Glucocorticoid receptor (Homo sapiens) (UniProt P04150). Put plainly: qHTS assay for small molecule antagonists of glucocorticoid receptor signaling (AID 588533; active = well fitted inhibition curve with a large enough effect in the signal ratio, with a control signal flat, not every such curve was filed as active; the % refers to the signal ratio; also: potency is read from the fitted curve at half-maximal effect). A digest of the protocol:
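Antagonist-mode qHTS: compound titrations added to GRE-bla HeLa cells, then dexamethasone 2 nM final; 18 h, 37 C. CCF4 FRET fluorescence normalized to dexamethasone and DMSO; IC50 from Hill fit.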
In general terms: In qHTS, concentration-response curves come from the screen itself.

Assay [2] can be described thus: qHTS assay for small molecule agonists of the antioxidant response element (ARE) signaling pathway (AID 651741; active = well fitted activation curve with a large enough effect in the signal ratio; the % refers to the signal ratio; also: potency is read from the fitted curve at half-maximal effect; as to activation: % of control where 0% means no effect). The essentials: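 Reporter: beta-lactamase under ARE, stably in HepG2. Exposure: 16 h, 37 C, compounds delivered in DMSO by pin tool after 5 h cell preincubation. Readout: FRET substrate fluorescence after 2 h at RT.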
Assay [3] concerns the target Peroxisome proliferator-activated receptor gamma (Homo sapiens) (UniProt P37231). Put plainly: qHTS assay for small molecule antagonists of peroxisome proliferator-activated receptor gamma signaling (AID 588537; active = well fitted inhibition curve with a large enough effect in the signal ratio, with a control signal flat, not every such curve was filed as active; the % refers to the signal ratio; also: potency is read from the fitted curve at half-maximal effect). A digest of the protocol:
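Compounds are tested as concentration series for inhibition of rosiglitazone-driven (50 nM) reporter expression in GeneBLAzer PPAR-gamma-UAS-bla HEK293 cells. After 16 h at 37 C, CCF4 substrate is added for 2 h at room temperature and blue/green fluorescence is measured.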

Assay [4] is described as follows: qHTS assay for small molecule activators of the nuclear factor-kappa B (NF-kB) signaling pathway (AID 651749; active = well fitted activation curve with a large enough effect in the signal ratio; the % refers to the signal ratio; also: series mostly up to about 77 µM; % of control where 0% means no effect). The conditions noted are these: NF-kB-bla ME-180 cells, beta-lactamase FRET ratio, 16 h; activation: stronger effect = higher value. A digest of the protocol: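 Human ME-180 cervical cells with an NF-kB-bla construct; compounds added via 23 nL pin transfer, DMSO as vehicle; incubation 16 hr. Reporter activity measured by FRET disruption.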

Assay [5] addresses Retinoic acid receptor RXR-alpha (Homo sapiens) (UniProt P19793). Put plainly: qHTS assay for small molecule agonists of retinoid X receptor alpha signaling (AID 588544; calls by dose curve;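 also: 0% = DMSO basal wells and 100% = reference agonist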).
The target in assay [6] is Vitamin D3 receptor (Homo sapiens) (UniProt P11473). Put plainly: qHTS for Inhibitors of the vitamin D receptor (VDR): Hit Validation in Primary Screen (AID 602199). Also: potency is read from the fitted curve at half-maximal effect. The conditions noted are these: VDR-coactivator inhibition assay, qHTS confirmation. The essentials: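 Fluorescence polarization assay of VDR binding to Alexa 647-labelled SRC2-3 coactivator peptide: 800nM VDR with 5uM LG19078 agonist, compounds, 2 h at room temperature, read Ex 620 nm/Em 688 nm.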

For assay [7] the target is unchanged. Description: qHTS for Inhibitors of the vitamin D receptor (VDR): Hit Validation using a Fluorescein Assay (AID 602200). Also: potency is read from the fitted curve at half-maximal effect. The conditions noted are these: VDR-coactivator binding, fluorescein fluorescence polarization. The essentials: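 Fluorescence polarization (Ex 495 nm/Em 520 nm) read after 2 h at room temperature, reporting disruption of binding between 1.5 uM VDR-LBD, liganded by 5 uM LG19078, and 5 nM fluorescein-labelled SRC2-3 coactivator peptide (final concentrations).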

A short description of assay [8]: qHTS for Inhibitors of the vitamin D receptor (VDR): Hit Validation using a Texas Red Assay (AID 602201). Also: potency is read from the fitted curve at half-maximal effect. The essentials:
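Fluorescence polarization (Ex 595/Em 615 nm) of Texas Red (7 nM) with 1.5 uM VDR-LBD and LG19078 (final concentrations). Compounds were incubated for 2 hours at room temperature.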

For assay [9], the target named is Vitamin D3 receptor (Homo sapiens) (UniProt P11473). Description: qHTS for Inhibitors of the vitamin D receptor (VDR): Hit Validation using a Beta-Lactamase Assay (AID 602202). Also: potency is read from the fitted curve at half-maximal effect. A digest of the protocol:
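Stably transfected HEK293 cells express a VDR–GAL4 DNA-binding-domain fusion driving a UAS beta-lactamase reporter, stimulated by agonist LG190178. Compounds were added 4 h after plating and incubated 18 h. A FRET beta-lactam substrate was then added for 2 h and cleaved substrate emission read at 447 nm.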

Assay [10] can be described thus: qHTS for Inhibitors of the vitamin D receptor (VDR): Hit Validation using a Cytotoxicity Assay (AID 602204).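 Also: plate controls were DMSO for no effect and high-concentration cycloheximide for full effect; nearly all actives have a fitted effect of over 75% in size.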 A digest of the protocol:
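Cells were seeded at 20,000 per well and left 4 hours before compound addition. After 18 hours of exposure, an ATP-detecting luminescent reagent was added, and luminescence was read 30 minutes later. Cycloheximide at high concentration and DMSO served as controls.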

For assay [11], the target named is DNA polymerase iota (Homo sapiens) (UniProt Q9UNA4). Description: qHTS for Inhibitors of Polymerase Iota: Confirmatory Assay for Cherry-picked Compounds (AID 720496). Also: potency is read from the fitted curve at half-maximal effect. To be noted: Pol iota primer extension, TAMRA/BHQ fluorescence. The essentials: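 10 nM Pol iota + cpd, 15 min RT; start w/ 50 nM (final) TAMRA reporter/BHQ-2 template primer substrate; ex 525/em 598 nm read at 0 and 10 min kinetic.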

The target in assay [12] is Bifunctional 3'-5' exonuclease/ATP-dependent helicase WRN (Homo sapiens) (UniProt Q14191). Description: qHTS for Inhibitors of WRN Helicase: Confirmatory Assay for Cherry-picked Compounds. (AID 720497). Also: series mostly up to about 57 µM; nearly all actives have a fitted effect of over 65% in size. The essentials:
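Kinetic fluorescence helicase read-out (525 nm excitation, 598 nm emission) on a forked duplex substrate at 100 nM with 2 mM ATP. Enzyme: 20 nM WRN, exposed to compound for 15 min at room temperature. Responses normalized to buffer-only and positive-control wells.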

Assay [13] can be described thus: qHTS for Inhibitors of WRN Helicase: Thiazole Orange DNA Binding Counterscreen (AID 720499).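 Also: drop in dye fluorescence marks compound binding to DNA; % is scaled to controls: 0 for no effect and ±100 for the full control effect; nearly all actives have a fitted effect of over 60% in size.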 The essentials:
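Mixture of 100 nM thiazole orange and 50 nM unlabeled DNA exposed to compound 15 min at room temperature. Dye displacement monitored by 480/530 nm fluorescence, identifying nonspecific DNA binders.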

Assay [14] has as its target RecQ-like DNA helicase BLM (Homo sapiens) (UniProt P54132). Description: qHTS for Inhibitors of WRN Helicase: BLM Helicase Counterscreen for WRN Inhibitors (AID 720503).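 Also: plate controls were DMSO vehicle for no effect and enzyme-free control wells for full effect; nearly all actives have a fitted effect of over 60% in size.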 The essentials:
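1 nM BLM, Tris pH 8.0/NaCl/MgCl2/DTT/Tween-20; cpd preinc 15 min RT; start w/ 100 nM DNA + 2 mM ATP final; fluorescence (ex 525/em 598) two reads 15 min apart; normalized to enzyme-free and DMSO controls.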

Sequence of Retinoic acid receptor RXR-alpha (Homo sapiens) (P19793 whole entry, looked up): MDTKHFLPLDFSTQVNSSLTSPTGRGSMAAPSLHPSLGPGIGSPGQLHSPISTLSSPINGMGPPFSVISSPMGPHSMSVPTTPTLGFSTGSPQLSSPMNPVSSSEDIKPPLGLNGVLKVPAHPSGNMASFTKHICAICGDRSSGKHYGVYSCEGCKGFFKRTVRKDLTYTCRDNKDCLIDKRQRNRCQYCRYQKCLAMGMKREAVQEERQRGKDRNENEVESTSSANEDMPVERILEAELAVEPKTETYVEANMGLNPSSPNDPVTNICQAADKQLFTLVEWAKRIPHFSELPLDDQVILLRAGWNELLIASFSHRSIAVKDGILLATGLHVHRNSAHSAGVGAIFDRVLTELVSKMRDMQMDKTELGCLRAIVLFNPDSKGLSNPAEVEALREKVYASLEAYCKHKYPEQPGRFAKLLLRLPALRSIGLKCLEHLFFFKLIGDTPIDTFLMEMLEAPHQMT
Sequence of Peroxisome proliferator-activated receptor gamma (Homo sapiens) (P37231 whole entry, looked up): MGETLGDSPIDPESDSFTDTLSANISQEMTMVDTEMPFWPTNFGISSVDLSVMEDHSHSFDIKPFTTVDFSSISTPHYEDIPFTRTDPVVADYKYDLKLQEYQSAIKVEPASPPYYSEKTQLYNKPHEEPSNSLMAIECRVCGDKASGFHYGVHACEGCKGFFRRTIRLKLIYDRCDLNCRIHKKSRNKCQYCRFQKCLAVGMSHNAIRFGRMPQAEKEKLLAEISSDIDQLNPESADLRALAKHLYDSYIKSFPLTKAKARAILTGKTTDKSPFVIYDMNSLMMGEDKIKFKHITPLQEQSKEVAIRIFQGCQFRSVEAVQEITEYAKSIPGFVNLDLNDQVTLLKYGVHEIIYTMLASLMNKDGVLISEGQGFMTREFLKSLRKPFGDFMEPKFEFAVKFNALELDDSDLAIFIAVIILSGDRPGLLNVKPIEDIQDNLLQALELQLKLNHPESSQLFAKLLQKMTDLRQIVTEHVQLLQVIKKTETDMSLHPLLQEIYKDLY
Sequence of Vitamin D3 receptor (Homo sapiens) (P11473 whole entry, looked up, the tested form may be a part): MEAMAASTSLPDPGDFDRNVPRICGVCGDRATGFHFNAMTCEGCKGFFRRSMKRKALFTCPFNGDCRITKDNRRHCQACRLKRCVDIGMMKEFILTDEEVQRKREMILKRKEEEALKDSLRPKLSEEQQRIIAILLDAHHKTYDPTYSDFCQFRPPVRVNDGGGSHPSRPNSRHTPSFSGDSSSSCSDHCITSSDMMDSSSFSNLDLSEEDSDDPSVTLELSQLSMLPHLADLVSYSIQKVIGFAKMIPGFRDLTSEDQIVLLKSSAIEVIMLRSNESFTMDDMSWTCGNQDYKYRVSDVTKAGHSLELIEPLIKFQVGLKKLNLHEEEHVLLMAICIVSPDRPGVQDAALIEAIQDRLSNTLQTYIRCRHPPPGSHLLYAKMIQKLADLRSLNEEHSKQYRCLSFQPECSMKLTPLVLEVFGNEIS
Sequence of Glucocorticoid receptor (Homo sapiens) (P04150 whole entry, looked up): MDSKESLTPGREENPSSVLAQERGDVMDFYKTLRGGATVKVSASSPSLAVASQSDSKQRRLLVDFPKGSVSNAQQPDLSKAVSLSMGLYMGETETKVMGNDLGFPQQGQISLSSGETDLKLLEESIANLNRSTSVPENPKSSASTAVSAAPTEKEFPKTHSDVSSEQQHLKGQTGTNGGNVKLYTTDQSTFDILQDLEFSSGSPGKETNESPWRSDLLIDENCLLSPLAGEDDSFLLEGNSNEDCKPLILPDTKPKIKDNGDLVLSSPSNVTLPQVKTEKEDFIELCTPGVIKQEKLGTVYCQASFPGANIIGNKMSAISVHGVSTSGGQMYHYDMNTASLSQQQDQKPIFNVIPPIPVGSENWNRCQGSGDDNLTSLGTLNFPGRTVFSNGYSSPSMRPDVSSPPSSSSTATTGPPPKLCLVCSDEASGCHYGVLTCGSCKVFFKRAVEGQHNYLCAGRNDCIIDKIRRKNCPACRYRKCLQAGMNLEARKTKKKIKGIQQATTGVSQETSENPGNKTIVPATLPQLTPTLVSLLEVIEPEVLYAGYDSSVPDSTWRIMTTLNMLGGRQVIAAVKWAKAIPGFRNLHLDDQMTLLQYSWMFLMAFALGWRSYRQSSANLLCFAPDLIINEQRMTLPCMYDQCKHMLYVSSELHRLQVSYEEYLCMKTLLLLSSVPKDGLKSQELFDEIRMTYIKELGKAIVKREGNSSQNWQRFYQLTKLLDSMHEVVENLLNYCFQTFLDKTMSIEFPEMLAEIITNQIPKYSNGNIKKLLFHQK
Sequence of Bifunctional 3'-5' exonuclease/ATP-dependent helicase WRN (Homo sapiens) (Q14191 whole entry, looked up): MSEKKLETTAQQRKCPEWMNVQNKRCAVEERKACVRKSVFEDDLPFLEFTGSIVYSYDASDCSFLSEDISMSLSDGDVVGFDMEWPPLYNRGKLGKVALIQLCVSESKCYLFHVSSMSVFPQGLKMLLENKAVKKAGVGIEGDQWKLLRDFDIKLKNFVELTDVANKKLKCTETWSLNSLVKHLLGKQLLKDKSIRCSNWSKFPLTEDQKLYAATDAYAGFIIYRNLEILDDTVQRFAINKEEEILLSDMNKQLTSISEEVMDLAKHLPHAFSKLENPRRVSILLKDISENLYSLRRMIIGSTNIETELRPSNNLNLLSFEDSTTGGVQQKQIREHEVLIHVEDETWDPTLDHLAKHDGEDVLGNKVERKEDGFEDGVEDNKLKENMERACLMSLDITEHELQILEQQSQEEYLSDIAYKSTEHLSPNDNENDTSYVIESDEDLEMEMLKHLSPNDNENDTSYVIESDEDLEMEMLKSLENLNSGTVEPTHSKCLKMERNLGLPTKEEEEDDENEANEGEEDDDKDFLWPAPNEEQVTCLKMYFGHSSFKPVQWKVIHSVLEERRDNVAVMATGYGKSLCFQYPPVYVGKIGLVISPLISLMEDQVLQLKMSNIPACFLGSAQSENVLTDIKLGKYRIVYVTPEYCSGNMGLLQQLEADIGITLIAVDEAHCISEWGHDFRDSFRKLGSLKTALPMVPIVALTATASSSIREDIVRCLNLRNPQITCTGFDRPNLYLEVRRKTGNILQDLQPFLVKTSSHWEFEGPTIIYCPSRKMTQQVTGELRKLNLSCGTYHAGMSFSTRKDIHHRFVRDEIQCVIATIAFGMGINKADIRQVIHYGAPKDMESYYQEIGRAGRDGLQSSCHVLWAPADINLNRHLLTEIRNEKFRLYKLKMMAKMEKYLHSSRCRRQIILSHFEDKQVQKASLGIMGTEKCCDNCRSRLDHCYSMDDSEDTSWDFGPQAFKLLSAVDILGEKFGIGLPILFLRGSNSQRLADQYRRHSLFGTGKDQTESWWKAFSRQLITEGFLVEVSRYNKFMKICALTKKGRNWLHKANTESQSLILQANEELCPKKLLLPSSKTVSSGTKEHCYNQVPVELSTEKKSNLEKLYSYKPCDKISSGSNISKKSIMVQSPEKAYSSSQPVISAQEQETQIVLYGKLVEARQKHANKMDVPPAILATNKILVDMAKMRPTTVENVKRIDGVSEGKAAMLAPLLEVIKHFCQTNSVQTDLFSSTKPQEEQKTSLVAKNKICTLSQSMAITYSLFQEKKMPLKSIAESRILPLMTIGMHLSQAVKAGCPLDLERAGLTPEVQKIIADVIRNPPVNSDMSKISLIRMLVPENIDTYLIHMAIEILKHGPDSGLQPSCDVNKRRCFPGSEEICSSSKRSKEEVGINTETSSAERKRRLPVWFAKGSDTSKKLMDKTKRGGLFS
Sequence of RecQ-like DNA helicase BLM (Homo sapiens) (P54132 whole entry, looked up): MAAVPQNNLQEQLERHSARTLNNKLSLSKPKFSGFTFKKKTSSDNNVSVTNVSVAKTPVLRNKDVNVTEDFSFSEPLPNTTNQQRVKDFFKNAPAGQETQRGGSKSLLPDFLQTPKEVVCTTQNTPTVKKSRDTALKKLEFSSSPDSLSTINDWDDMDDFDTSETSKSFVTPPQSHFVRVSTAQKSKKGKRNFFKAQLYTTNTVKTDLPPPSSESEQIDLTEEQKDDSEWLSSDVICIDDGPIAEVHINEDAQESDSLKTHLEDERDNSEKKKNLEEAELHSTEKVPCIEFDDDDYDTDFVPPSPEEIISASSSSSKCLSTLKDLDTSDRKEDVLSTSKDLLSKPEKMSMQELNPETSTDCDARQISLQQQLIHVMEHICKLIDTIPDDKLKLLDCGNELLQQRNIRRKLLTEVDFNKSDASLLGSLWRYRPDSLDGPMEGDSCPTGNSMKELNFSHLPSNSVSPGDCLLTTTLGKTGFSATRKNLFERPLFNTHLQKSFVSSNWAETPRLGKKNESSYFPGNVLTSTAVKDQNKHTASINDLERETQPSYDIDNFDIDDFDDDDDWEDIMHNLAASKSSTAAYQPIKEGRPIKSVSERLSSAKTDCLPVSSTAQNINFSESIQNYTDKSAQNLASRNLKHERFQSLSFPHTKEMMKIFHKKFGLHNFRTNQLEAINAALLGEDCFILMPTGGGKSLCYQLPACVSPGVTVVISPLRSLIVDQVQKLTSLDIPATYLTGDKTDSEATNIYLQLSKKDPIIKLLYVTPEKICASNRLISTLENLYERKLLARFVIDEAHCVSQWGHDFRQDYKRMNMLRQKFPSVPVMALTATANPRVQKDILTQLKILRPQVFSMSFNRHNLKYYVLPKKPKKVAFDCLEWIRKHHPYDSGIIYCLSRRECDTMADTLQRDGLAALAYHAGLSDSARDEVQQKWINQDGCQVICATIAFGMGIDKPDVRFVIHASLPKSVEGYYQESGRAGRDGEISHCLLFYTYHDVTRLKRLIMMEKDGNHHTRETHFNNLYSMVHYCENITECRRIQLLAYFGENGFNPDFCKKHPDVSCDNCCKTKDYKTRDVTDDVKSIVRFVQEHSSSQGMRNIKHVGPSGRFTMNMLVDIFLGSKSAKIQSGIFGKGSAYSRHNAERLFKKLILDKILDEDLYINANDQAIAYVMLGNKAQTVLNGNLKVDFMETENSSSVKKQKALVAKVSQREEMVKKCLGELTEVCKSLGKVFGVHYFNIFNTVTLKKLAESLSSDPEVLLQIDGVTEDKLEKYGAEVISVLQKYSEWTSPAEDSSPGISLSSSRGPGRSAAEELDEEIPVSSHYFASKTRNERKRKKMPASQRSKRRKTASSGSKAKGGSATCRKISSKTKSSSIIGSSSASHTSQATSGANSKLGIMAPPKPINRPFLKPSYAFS

Consider `O=C(O)c1cc(O)c2ccccc2c1O`, for which the results for the Potency in assay [1] and in assay [2] were 44.7 µM (active) and 7.7 µM (active), respectively.
On to `CCCCC(CC)CN1C(=O)C2C3C=CC(C3)C2C1=O` (stereo unspecified), for which the Potency result in assay [3] is “inactive”. Further, the activation in assay [4] is 0.646%.
As for `CCNc1nc(NC(C)CC)nc(OC)n1` (stereo unspecified), the Potency result in assay [1], in [3], in assay [5] and in assay [2] was “inactive” in each case.
For `Cc1cc(Cc2cc(C)cc(C(C)(C)C)c2O)c(O)c(C(C)(C)C)c1`, the Potency in assay [2] was 48.6 µM (active).
Take `COc1cc(Cl)c(OC)cc1N`: the Potency result in assay [1] is “inactive”.
For the compound `CCOC(=O)c1sc(=S)n2c1[nH]c(=O)c1ccc(C(=O)OC)cc12`, the figures for the Potency in assay [6], in assay [7] and in [8] were 7.94 µM (active), 6.31 µM (active) and 10 µM (active), respectively. Further, the Potency entry in assay [9] and in [10] was “inactive” each time.
In the case of `C=C(C)C(=O)OCCC[Si](Cl)(Cl)Cl`, the Potency result in assay [1] and in assay [5] was “inactive” each time. For the same compound, the activation in assay [4] is -0.259%.
Consider `CN(C)c1ccc(C(c2ccccc2)c2ccc(N(C)C)cc2)cc1`, for which, in [4], the activation was 5.79%.
For the compound `O=C(/C=C/c1ccccc1)c1ccccc1O`, the Potency is 23.8 µM (active) in assay [6] and 14.1 µM (active) in assay [7]. The Potency result in assay [9] and in assay [10] was “inactive” throughout.
With `CC(=O)N(C1=C(Cl)C(=O)c2ccccc2C1=O)c1ccc(C(=O)O)cc1`, the Potency in assay [6] was 7.94 µM (active); in assay [7], 2.82 µM (active); in [8] it was 3.55 µM (active); in [9], 20.6 µM (active); in assay [11], 67 µM (active). For the same compound, the Potency result in assay [12], in assay [13] and in assay [14] was “inactive” each time.
In the case of `CC1(C)C(=O)N(Br)C(=O)N1Cl`, the Potency entry in [3] and in [5] was “inactive” each time.
In the case of `Cc1cccc(Oc2c([N+](=O)[O-])c(=O)n(C)c3ccccc23)c1`, the figures for the Potency in assay [6] and in assay [7] were 21.2 µM (active) and 20 µM (active), respectively. Moreover, the Potency entry in assay [9] and in assay [10] was “inactive” in each case.
Regarding `O=c1oc(=O)c2cc3c(=O)oc(=O)c3cc12`, the Potency result in assay [5] and in assay [2] was “inactive” each time. Besides, the activation in assay [4] was -1.97%.
On to `CC(=O)N1CC[n+]2c(-c3ccc([N+](=O)[O-])cc3)csc21`, for which the Potency in assay [6] was 10 µM (active); in [7], 3.98 µM (active); in assay [8], 7.08 µM (active). The Potency result in assay [9] and in [10] was “inactive” in each case.
As to `OCCOCCOCCOCCOCCO`, the Potency entry in assay [3], in assay [5] and in assay [2] was “inactive” in each case.
Consider `Cc1ccc(-c2nc3ccccn3c2Nc2c(C)cccc2C)o1`, for which the Potency is 17.8 µM (active) in assay [6] and 28.2 µM (active) in [7]. Also, the Potency entry in [9] and in [10] was “inactive” each time.
As to `S=C([S-])NCCNC(=S)[S-].[Mn+2]`, the Potency result in assay [1] and in assay [3] was “inactive” each time.
As for `COC(=O)c1sc(-c2ccc(C(C)(C)C)cc2)cc1NC(=O)/C=C/C(=O)O`, the Potency in assay [6] is 11.9 µM (active); in [7] it was 14.1 µM (active).
Regarding `CCN(Cc1c(F)cccc1Cl)c1c([N+](=O)[O-])cc(C(F)(F)F)cc1[N+](=O)[O-]`, in assay [4], the activation is -3.71%.
Consider `Nc1ccc(Nc2ccccc2)cc1`, for which the Potency entry in assay [1] is “inactive”. Further, the Potency in [2] was 30.6 µM (active). Also, in [4], the activation was 0.195%.
As to `CCCCCCC(C)OC(=O)COc1nc(F)c(Cl)c(N)c1Cl` (stereo unspecified), in assay [4], the activation was 3.49%.
Regarding `O=C(Cl)c1cccc(C(=O)Cl)c1`, the Potency entry in assay [3], in assay [5] and in assay [2] was “inactive” throughout.
For the compound `O=c1[nH]c(/C=C\c2cccc(C(F)(F)F)c2)nc(O)c1[N+](=O)[O-]`, the Potency in assay [6] is 18.9 µM (active); in assay [7] it was 10 µM (active). In addition, the Potency result in assay [9] and in [10] was “inactive” in each case.
For `O=C(Nc1ccccc1)c1cc(Cl)ccc1O`, the Potency in [2] was 5.45 µM (active). Moreover, the activation in assay [4] was 4.05%.
Regarding `CC[C@H]1O[C@]2(CC[C@@H]1C)C[C@@H]1C[C@@H](C/C=C(\C)C[C@@H](C)/C=C/C=C3CO[C@@H]4[C@H](O)C(C)=C[C@@H](C(=O)O1)[C@]34O)O2`, the Potency in [3] is 22.4 µM (active).
